{
  "source": "PubChem BioAssay (NCI)",
  "note": "This is part of a sample that, as a whole, favours compounds with a hit. Of some 83,000 tested, about 20% had one in any assay.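 Step 1: grow cells in 96-well plates. Step 2: add test compound at a single concentration. Step 3: incubate 48 h. Step 4: record percent growth.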 Values without a mark were called inactive. Calls of active or inactive are those of the source.",
  "data": [
    {"system": "MDA-MB-435 melanoma", "experiment": "NCI-60 one-dose screen, 48 h (100 = growth as untreated, 0 = no growth, -100 = all killed)", "conditions": "10 µM unless noted", "experimental": "Growth inhibition of the MDA-MB-435 human Melanoma tumor cell line is measured as a screen for anti-cancer activity. Cells are grown in 96 well plates and exposed to the test compound for 48 hours. Compounds are tested at a single concentration, which is 10^-5 M for most compounds. The reported endpoint is percent growth (GI% or GIPRCNT), where numbers from 0 - 100% represent growth inhibition, and numbers from -100% - 0 represent cell death. For example, a value of 40 represents 60% growth inhibition. A value of 0 means no net growth occurred over the course of the experiment. A value of -40 indicates 40% of cells at the beginning of the experiment died by the end of the experiment. A value of -100 means all cells are dead at the end of the experiment.\nNCI-60 Human Tumor Cell Lines Screen was performed using the standard one-dose NCI protocol, which is described in more detail at https://dtp.cancer.gov/discovery_development/nci-60/default.htm.\nCompounds with GIPRCNT values below 10 were considered active. Activity score was based on GIPRCNT using the following formula: […]\nScore is 0 for GIPRCNT values of 100 or above, 50 for GIPRCNT values of 0, and 100 for GIPRCNT values of -100.", "values": [
      {"smiles": "Cc1ccc(CNS(=O)(=O)/N=C2\\NC(=O)NC2=C(Cl)Cl)cc1", "growth": "47.7%"},
      {"smiles": "CNC(=O)c1cc(-c2ccc(NC(=O)Nc3ccc(N4CCN(C)CC4)c(C(F)(F)F)c3)cc2)nc2cccnc12", "growth": "-93% (active)"},
      {"smiles": "COc1cc2nc(-c3ccc(C)cc3)cc(OCCCNCC3CCCO3)c2cc1OC", "note": "(stereo not given)", "growth": "54.3%"},
      {"smiles": "COc1ccc(-c2nc3ccc(-c4nnc(SCC(=O)Nc5ccc(C(C)=O)cc5)o4)cc3[nH]2)cc1", "growth": "102%"},
      {"smiles": "CS(=O)(=O)c1ccc(-c2nc3ccccn3c2C=Nc2ccc(Cl)cc2)cc1", "growth": "56.7%"},
      {"smiles": "O=C(CSc1nc2sc3c(c2c(=O)n1-c1ccc(Cl)cc1)CCCC3)N/N=C/c1ccc(F)cc1", "growth": "86.9%"},
      {"smiles": "O=C(c1ccc(O)cc1)C1[C@H](c2ccc(Cl)cc2)[C@@H](c2ccccc2)NC12C(=O)Nc1ccc(Cl)cc12", "note": "(stereo not given in full)", "growth": "39.6%"},
      {"smiles": "Cc1ccccc1NC(=O)/C=C/c1ccc(OCCOc2ccc3c(C)cc(=O)oc3c2)cc1", "growth": "90.4%"},
      {"smiles": "O=C1C2=C(C(=O)c3c(O)cccc31)C(c1ccco1)c1sc(=O)[nH]c1S2", "note": "(stereo not given)", "growth": "-45.3% (active)"},
      {"smiles": "O=C(CCN1C(=O)/C(=C/c2ccccc2)SC1=S)N1CCOCC1", "growth": "81.9%"},
      {"smiles": "COc1ccc(-c2nc3ccc(-c4nnc(SCC(=O)Nc5ccc(C(=O)/C=C/c6ccc(Cl)cc6)cc5)o4)cc3[nH]2)cc1OC", "growth": "106%"},
      {"smiles": "O=C(CCN1C(=O)/C(=C/c2ccccc2F)SC1=S)N1CCOCC1", "growth": "80.8%"},
      {"smiles": "Cc1sc2c(c1C)c(=O)nc1c(-c3nc(-c4ccc(F)cc4)no3)n[nH]n12", "growth": "105%"},
      {"smiles": "CCOC(=O)c1c(Nc2ccccc2)nn2c(N)c(C#N)c(-c3ccccc3)nc12", "growth": "75.3%"},
      {"smiles": "CC(=O)Nc1cc(F)cc(-c2ccc3[nH]cc(-c4ccccc4)c3n2)c1", "growth": "9.43% (active)"},
      {"smiles": "Cc1ccc(/C=C/c2nn3c(-c4ccco4)nnc3s2)cc1C", "growth": "99.4%"},
      {"smiles": "c1ccc2c(NCCCn3ccnc3)c3oc4ccccc4c3nc2c1", "growth": "3.7% (active)"},
      {"smiles": "COc1cc(/C=C/C(=O)c2ccccc2)ccc1Oc1nc(NCCO)nc(N2CCOCC2)n1", "growth": "93.1%"},
      {"smiles": "CS(=O)(=O)c1ccc(-c2nc3ccccn3c2/C=N/Nc2nc(-c3ccc(Cl)cc3)cs2)cc1", "growth": "96.8%"},
      {"smiles": "Nc1cc(-c2c[nH]c3ccccc23)nc2cc(-c3c[nH]c4ccccc34)nn12", "growth": "70.9%"},
      {"smiles": "Cc1c(Nc2nnc(SCC(=O)Nc3sc4c(c3C#N)CCCC4)s2)c(=O)n(-c2ccccc2)n1C", "growth": "104%"},
      {"smiles": "CC(O)C(NC(=O)C1CCCN1C(=O)CNC(=O)C1CC(=O)NCC(=O)NC(Cc2c[nH]c3ccccc23)C(=O)NC(Cc2ccc(O)cc2)C(=O)NCC(=O)NC(CO)C(=O)NC(CCC(N)=O)C(=O)NC(Cc2c[nH]c3ccccc23)C(=O)N1)C(=O)NCC(=O)NC(CCC(N)=O)C(=O)NC(CCCNC(=N)N)C(=O)NC(CC(=O)O)C(=O)O", "note": "(stereo not given)", "growth": "100%"},
      {"smiles": "COc1cc2cc(Oc3ccc(NC(=O)c4cccc(C(F)(F)F)c4)cc3)c(C)nc2cc1OCCN1CCCCC1", "growth": "-86.6% (active)"},
      {"smiles": "CN1C(=S)N(C)C2C1NN=C1SC(c3ccccc3)=CC(=O)N12", "note": "(stereo not given)", "growth": "74.2%"},
      {"smiles": "CC(C)(C)Nc1nc2c(OCCc3ccccc3)cccn2c1-c1cccc(F)c1", "growth": "2.41% (active)"},
      {"smiles": "O=C1c2c(c3c4cc(Br)ccc4[nH]c3c3ccc4ccccc4c23)C(=O)N1CCO", "growth": "94.8%"},
      {"smiles": "Cn1ccnc1C(=O)/C=C/c1ccc(NC(=O)Nc2ccccc2)cc1", "growth": "-13.3% (active)"},
      {"smiles": "Nc1nc(N)c2c(n1)NC(c1ccc(C(F)(F)F)cc1)CC(c1ccc(Nc3nc(NCCO)nc(Nc4ccc(Cl)cc4)n3)cc1)=N2", "note": "(stereo not given)", "growth": "-61.5% (active)"},
      {"smiles": "CN(C)c1ccc(/C=C2\\Cc3c(F)ccc(Br)c3C2=O)cc1", "growth": "92.7%"},
      {"smiles": "CCCCN1C(=O)/C(=c2\\sc3n(c2=O)C2C(NN=3)N(CC)C(=O)N2CC)c2cc(Cl)ccc21", "note": "(stereo not given)", "growth": "6.07% (active)"},
      {"smiles": "COc1cc(/C=C/C(=O)c2cc(OC)c(OC)c(OC)c2)ccc1OCc1ccccc1", "growth": "45.9%"},
      {"smiles": "C#C[C@]1(O)CC[C@H]2[C@@H]3CC=C4c5sc(-c6ccc(F)cn6)nc5CC[C@]4(C)[C@H]3CC[C@@]21C", "growth": "18.1%"},
      {"smiles": "COc1ccc(-n2c(SCC(=O)Nc3ccc(-c4nc5ccccc5[nH]4)cc3)nc3ccccc3c2=O)cc1", "growth": "-14.4% (active)"},
      {"smiles": "CS(=O)(=O)c1ccc(-c2nc3ccccn3c2/C=N/Nc2nc(-c3ccc(Br)cc3)cs2)cc1", "growth": "97.2%"},
      {"smiles": "O=C(NNc1nc2cc(F)ccc2n2c(CN3CC4(COC4)C3)ccc12)c1cnccn1", "growth": "35.2%"},
      {"smiles": "N=C1CC(=O)NN1C(=O)CSc1nc2sc3c(c2c(=O)n1-c1ccc(Cl)cc1)CCCC3", "growth": "106%"},
      {"smiles": "CC(=O)c1ccc(Nc2nc(SC(C)C)nc(-c3ccccc3)c2C#N)cc1", "growth": "102%"},
      {"smiles": "COc1ccc(/C=C2\\SC(=Nc3cc(C)[nH]n3)NC2=O)cc1", "growth": "92.4%"},
      {"smiles": "Cc1nc(-c2cc3ccccc3oc2=O)ccc1C(=O)/C=C/c1ccccn1", "growth": "70.8%"},
      {"smiles": "COc1ccc(/C=C2\\SC(=Nc3cc(C)on3)NC2=O)cc1", "growth": "104%"}
    ]}
  ]
}
